Data on 7 sequences can be found in the supplement of paper PMC6555819.

Common to all, as to test: PBM binding z-score (relative to random genomic background probes); higher = stronger binding; sequences stand for … in GC…GCGATTGACAGCGTAGAATGAAGG
For assay [1], the system named is FXR:RXRa (NR concentration 270 nM, RXRa partner concentration 90 nM). The procedure, abridged: (§1)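 Scanned fluorescence from custom Agilent 4×180K protein-binding microarrays was regression-normalized. Binding z-scores use random background probes as reference. Ligand-free nuclear receptor dimers were incubated on the arrays for 1 h and detected with antibodies against each partner (one per run).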

In assay [2] the test system is LXRa:RXRa (NR concentration 270 nM, RXRa partner concentration 90 nM). The procedure, abridged:
as §1

The subject of assay [3] is LXRa homodimer (NR concentration 270 nM). The procedure, abridged:
as §1

Assay [4] concerns LXRb:RXRa (NR concentration 270 nM, RXRa partner concentration 90 nM). Summed up:
as §1

In assay [5] the test system is LXRb homodimer (NR concentration 270 nM). The procedure, abridged:
as §1

The test system of assay [6] is PPARa:RXRa (NR concentration 270 nM, RXRa partner concentration 90 nM). Summed up:
as §1

The test system of assay [7] is PPARg:RXRa (NR concentration 180 nM, RXRa partner concentration 90 nM). Summed up:
as §1

Assay [8] relates to PPARg:RXRa 270nM:90nM, anti-RXR (NR concentration 270 nM, RXRa partner concentration 90 nM). The procedure, abridged:
as §1

Assay [9] has as its system PPARg:RXRa 30nM:10nM, anti-RXR (NR concentration 30 nM, RXRa partner concentration 10 nM). The procedure, abridged: as §1
The test system of assay [10] is PPARg:RXRa 90nM:30nM, anti-RXR (NR concentration 90 nM, RXRa partner concentration 30 nM). Summed up: as §1
Assay [11] concerns PPARg:RXRa DBDmut IVT, anti-RXR (DBD mutation: RXRa K156A/R161A, NR concentration 270 nM, RXRa partner concentration 90 nM). Summed up: as §1
For assay [12], the system named is PPARg:RXRa IVT, anti-PPARg (NR concentration 270 nM, RXRa partner concentration 90 nM). Summed up:
as §1

The test system of assay [13] is PPARg DBDmut:RXRa IVT, anti-PPARg (DBD mutation: PPARg1 K132A/R137A, NR concentration 270 nM, RXRa partner concentration 90 nM). The procedure, abridged: as §1
The test system of assay [14] is PPARg DBDmut IVT, anti-PPARg (DBD mutation: PPARg1 K132A/R137A, NR concentration 270 nM). Summed up:
as §1

Assay [15] has as its system PPARg homodimer (NR concentration 180 nM). The procedure, abridged: as §1
The test system of assay [16] is PXR:RXRa (NR concentration 270 nM, RXRa partner concentration 90 nM). Summed up: as §1
Assay [17] concerns PXR homodimer (NR concentration 270 nM). Summed up: as §1
Assay [18] has as its system RARa:RXR (NR concentration 270 nM, RXRa partner concentration 90 nM). The procedure, abridged: as §1
In assay [19] the test system is RARa homodimer (NR concentration 270 nM). The procedure, abridged:
as §1

Assay [20] concerns RARb:RXRa (NR concentration 270 nM, RXRa partner concentration 90 nM). The procedure, abridged: as §1

In the case of CTCGAAAGGTCGTGCTCAGGTGAATATACCAAAC, the PBM binding z-score in assay [1] came out at 5.33; in [2] it was 4.19; in assay [3] it was 0.375; in [4], 3.82; in assay [5] it was 0.534; in assay [6] it was 5.05. Moreover, the PBM binding z-score was 2.81 in assay [7]; 3.84 in [8]; 1.1 in [9]; 2.6 in assay [10]; 0.879 in assay [11]; 2.15 in [12]. The PBM binding z-score in assay [13] was determined as 0.682; in assay [14], 0.68; in assay [15], 1.34; in assay [16], 3.6; in [17], 0.506; in [18], 4.28. Moreover, the PBM binding z-score in [19] worked out at 0.678; in assay [20], 3.92.

As to AGCTCTAGGTAAAGTTCAGTGAAAGATCGATAGA, the PBM binding z-score is 0.591 in assay [1]; 1.3 in assay [2]; 0.886 in [3]; 0.579 in assay [4]; -0.0933 in assay [5]; 1.83 in assay [6]. In addition, the PBM binding z-score in assay [7] was found to be 1.55; in assay [8] it was 2.93; in [9], 0.866; in [10] it was 2.37; in assay [11], 2.67; in [12] it was 1.47. In addition, the PBM binding z-score in assay [13] stood at 0.472; in assay [14], 0.107; in [15], 0.759; in assay [16], 1.27; in [17], 1.19; in assay [18], 0.896. Moreover, the PBM binding z-score was determined as 0.442 in assay [19] and 2.67 in assay [20].

On to ACTAGTTGGTCAGCTCAGGTCACACACAATTCGG, for which the PBM binding z-score was determined as 1.73 in assay [1]; 1.66 in assay [2]; 1.68 in assay [3]; 1.95 in assay [4]; 0.675 in assay [5]; 2.03 in assay [6]. Also, the PBM binding z-score in assay [7] was 1.04; in assay [8], 0.796; in assay [9], -0.0327; in [10], 0.521; in assay [11], 1.24; in [12] it was 2.1. Also, the PBM binding z-score in assay [13] stood at 0.448; in [14], 1.3; in [15], 1.64; in assay [16] it was 3.54; in assay [17] it was 0.961; in assay [18] it was 2.58. Besides, the PBM binding z-score was determined as 1.11 in assay [19] and 2.7 in [20].

As to ATCGAAAGGTTGAAGGTGAGTATACCCACCCGAA, the PBM binding z-score was 0.788 in [1]; 1.06 in [2]; -0.269 in assay [3]; 0.741 in [4]; 0.0854 in assay [5]; 2.36 in assay [6]. For the same sequence, the PBM binding z-score was 1.68 in [7]; 1.92 in [8]; 0.761 in assay [9]; 1.52 in [10]; -0.526 in [11]; 0.764 in assay [12]. The PBM binding z-score in assay [13] is 0.619; in assay [14], 0.928; in [15], 0.699; in [16] it was 1.06; in [17], -0.0881; in assay [18] it was 1.79. In addition, the PBM binding z-score in assay [19] stood at 0.177; in [20], 1.66.

On to TTACCACGGTGAAGGTCGTTGATCCCTCTGTAGA, for which the PBM binding z-score in [1] is 1.28; in assay [2], 1.71; in assay [3], 0.151; in assay [4], 1.26; in assay [5] it was -0.41; in [6] it was 1.57. Besides, the PBM binding z-score in assay [7] was determined as 0.322; in assay [8] it was 1.94; in assay [9], 0.678; in assay [10], 1.24; in assay [11], 0.157; in assay [12] it was 1.1. Moreover, the PBM binding z-score in assay [13] is -0.118; in assay [14], -0.0664; in assay [15], 0.191; in [16], 1.13; in assay [17], 0.169; in [18], 1.59. Further, the PBM binding z-score was -0.497 in assay [19] and 1.17 in [20].

Regarding TCATCTAGGTAAACAGGTGAAAGTCCGTAAGTTA, the PBM binding z-score in assay [1] was 1.02; in assay [2], 0.956; in assay [3], 0.17; in assay [4] it was 1.04; in [5], 0.174; in [6], 2.4. Also, the PBM binding z-score in [7] was determined as 3.14; in assay [8] it was 3.94; in assay [9], 3.92; in [10], 3.86; in assay [11], 4.8; in assay [12], 5.11. Also, the PBM binding z-score was determined as 1.31 in [13]; 1.14 in assay [14]; 0.609 in [15]; 0.409 in assay [16]; 0.487 in assay [17]; 0.888 in [18]. Moreover, the PBM binding z-score came to 0.849 in [19] and 0.534 in assay [20].

On to CAAACTAGGTCACCGGAAGATCAAAGTCCGCATG, for which the PBM binding z-score in [1] amounted to 4.71; in assay [2], 3.6; in assay [3], 0.641; in assay [4], 2.62; in assay [5], 0.598; in assay [6] it was 5.66. For the same sequence, the PBM binding z-score stood at 9.41 in assay [7]; 7.49 in assay [8]; 5.48 in [9]; 7.48 in assay [10]; 8.57 in [11]; 9.02 in [12]. Further, the PBM binding z-score in [13] was 7.41; in assay [14] it was 5.5; in assay [15] it was 6.16; in assay [16] it was 2.27; in assay [17], 0.35; in [18], 3.33. The values for the PBM binding z-score in assay [19] and in [20] were 1.83 and 4.28, respectively.
